A selection: hits, their analogues and other compounds. The true share with any hit is near 4.8%.
NR1D1 modulator – modulators of human Rev-erb alpha DNA binding. Rev-erbα–FITC-DNA binding, fluorescence polarization, 90 min. AID 1259318. P20393. 370,000 compounds, 0.79% hits. activity, % at 10 µM;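 active means activity above about 14%, limit read from the data; passing the limit was not always enough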
hcDAF12 agonist – activators of H. contortus DAF-12 nuclear receptor; AID 652067; activation, % at 6.8 µM; 370,000 compounds, 1.4% hits; HEK293 hcDAF-12 lit1-tk-luc reporter, luminescence; 0% DMSO, 100% Δ7-dafachronic acid;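 active means activation above the mean of all tested compounds plus 3 SD, cut at about 5.5% in these data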
DAX1 inh-1 – inhibitors of human orphan nuclear receptor DAX1 (NR0B1) | P51843 | HEK293 Gal4-DAX1 luciferase reporter, luminescence | inhibition, % at 6.75 µM | 340,000 compounds, 0.99% hits | AID 504766;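 active means inhibition above the mean over all tested compounds plus 3 SD, cut at about 4.2% in these data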;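 further: inhibition shows as a rise in luminescence from relieved DAX1 repression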
Target sequence (P51843 207-470 limits assumed): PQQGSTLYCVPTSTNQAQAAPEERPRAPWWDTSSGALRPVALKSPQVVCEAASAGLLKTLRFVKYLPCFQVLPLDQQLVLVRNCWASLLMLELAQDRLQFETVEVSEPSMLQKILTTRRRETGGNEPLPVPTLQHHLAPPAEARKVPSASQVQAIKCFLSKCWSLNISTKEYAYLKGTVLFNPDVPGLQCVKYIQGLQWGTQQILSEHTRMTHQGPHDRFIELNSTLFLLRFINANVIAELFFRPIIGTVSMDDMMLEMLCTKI
hgDAF12 agonist – hgDAF-12 agonism, primary luciferase screen; HEK293 GAL4-hgDAF12 UAS-luciferase reporter, agonist luminescence; normalized to butyrate control; activation, % at 6.8 µM; 370,000 compounds, 1.8% hits; AID 687014;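 active means activation above a cutoff set at the mean of all screened compounds plus 3 SD, cut at about 10% in these data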
ssDAF-12 act – activates DAF-12 receptor from parasite S. stercoralis; activation, % at 6.8 µM; HEK293 ssDAF-12/GRIP1 lit1-tk-luc reporter, luminescence; % of 3 µM dafachronic acid response; AID 652126; 370,000 compounds, 1% hits;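 active means activation above the mean over all tested compounds plus 3 SD, cut at about 0.9% in these data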
DAX1 inh-2 – blocks DAX1 repression of SF-1 activated StAR promoter. 370,000 compounds, 1.1% hits. HEK293T StAR-luciferase reporter, SF-1/DAX-1 repression relief. inhibition, % at 6.8 µM;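 active means inhibition above the mean over all tested compounds plus 3 SD, cut at about 3.6% in these data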;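 further: higher inhibition means more luminescence from relief of DAX-1 repression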
LXR ag – LXR-beta agonism as hcDAF-12 counter-screen; activation, % at 6.8 µM; shares compounds with hcDAF12 agonist; HEK293 Gal4-LXR tk-luc reporter, luminescence, 24 h; normalized: DMSO 0%, positive control 100%; 3,400 tested, under 10 active; AID 743027;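 active means mean percent activation of the reporter above a cutoff set as the average over tested compounds plus their standard deviation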
Target sequence (P55055 whole entry, looked up, the tested form may be a part): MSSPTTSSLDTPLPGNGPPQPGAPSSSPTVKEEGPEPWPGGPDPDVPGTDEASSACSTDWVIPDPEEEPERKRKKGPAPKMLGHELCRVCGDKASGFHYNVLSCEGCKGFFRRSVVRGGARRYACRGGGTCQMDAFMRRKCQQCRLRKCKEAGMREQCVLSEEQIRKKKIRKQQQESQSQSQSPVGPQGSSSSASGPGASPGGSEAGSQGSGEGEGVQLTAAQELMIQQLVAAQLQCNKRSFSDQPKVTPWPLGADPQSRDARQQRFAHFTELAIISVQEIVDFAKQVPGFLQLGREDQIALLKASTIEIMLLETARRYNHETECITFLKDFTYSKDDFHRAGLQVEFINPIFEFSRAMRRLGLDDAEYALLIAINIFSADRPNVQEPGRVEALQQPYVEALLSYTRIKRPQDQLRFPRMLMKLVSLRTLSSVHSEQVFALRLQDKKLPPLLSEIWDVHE
hcDAF12 ag – confirmation of H. contortus DAF-12 agonists; 3,400 compounds, 61% hits; shares compounds with hcDAF12 agonist; activation, % at 6.8 µM; HEK293 hcDAF-12 lit1-tk-luc reporter, luminescence; % of Δ7-dafachronic acid response;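 active means mean activation across triplicate tests above the threshold derived from the earlier primary screen, cut at about 5.5% in these data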
hgDAF12 ag – hgDAF-12 agonism, confirmation assay | shares compounds with hgDAF12 agonist | HEK293 GAL4-hgDAF12 luciferase reporter, agonist mode; percent of butyrate response | activation, % at 6.8 µM | 3,300 compounds, 80% hits;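 active means mean activation over triplicate wells above the hit cutoff derived from the earlier primary screen, cut at about 11% in these data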
LXRb DAF12 ctr – LXR-beta agonism as DAF-12 counter-screen. shares compounds with hgDAF12 agonist. HEK293 Gal4-LXR luciferase reporter, 24 h. activation, % at 6.8 µM. 3,300 tested, under 10 active. AID 743051;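 active means mean activation of the triplicate above a set limit carried over from the primary screen, none filed active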
Numbers stand for hits.

O=C(NNc1nc2ccccc2s1)Nc1ccc(Cl)c(Cl)c1 was read as NR1D1 modulator inactive, hcDAF12 agonist inactive, DAX1 inh-1 inactive, hgDAF12 agonist inactive, ssDAF-12 act inactive and DAX1 inh-2 inactive.
Screening CN1c2ccccc2C(=O)/C(=C\Nc2ccc(F)cc2)S1(=O)=O returned NR1D1 modulator inactive, hcDAF12 agonist inactive, DAX1 inh-1 inactive, hgDAF12 agonist inactive, ssDAF-12 act inactive and DAX1 inh-2 inactive.
Cc1[nH]n(-c2ccccc2)c(=O)c1N=Nc1cccc(C(=O)O)c1 was read as NR1D1 modulator inactive, hcDAF12 agonist 8.9, DAX1 inh-1 inactive, hgDAF12 agonist 14, ssDAF-12 act 2.2, DAX1 inh-2 inactive, LXR ag inactive, hcDAF12 ag 12, hgDAF12 ag 15 and LXRb DAF12 ctr inactive.
Screening O=C(CSCc1nc2ccccc2[nH]1)Nc1ccccc1 returned NR1D1 modulator inactive, hcDAF12 agonist inactive, DAX1 inh-1 inactive, hgDAF12 agonist inactive, ssDAF-12 act inactive and DAX1 inh-2 inactive.
CCOc1ccc(-c2cc(C(=O)NN)[nH]n2)cc1 was read as NR1D1 modulator inactive, hcDAF12 agonist 6.8, DAX1 inh-1 inactive, hgDAF12 agonist 15.7, ssDAF-12 act inactive, DAX1 inh-2 inactive, LXR ag inactive, hcDAF12 ag inactive, hgDAF12 ag inactive and LXRb DAF12 ctr inactive.
CCOc1ccc(C(=O)Nc2ccccc2C(=O)O)cc1 was read as NR1D1 modulator inactive, hcDAF12 agonist 8.2, DAX1 inh-1 inactive, hgDAF12 agonist 18.3, ssDAF-12 act 1.1, DAX1 inh-2 inactive, LXR ag inactive, hcDAF12 ag 8.3, hgDAF12 ag 14.9 and LXRb DAF12 ctr inactive.
For Cc1[nH]c2ccccc2c1N=Nc1cccc(C(=O)O)c1 the results were NR1D1 modulator inactive, hcDAF12 agonist 12, DAX1 inh-1 inactive, hgDAF12 agonist 14, ssDAF-12 act 2.9, DAX1 inh-2 4.2, LXR ag inactive, hcDAF12 ag 7.6, hgDAF12 ag 19 and LXRb DAF12 ctr inactive.
Screening CC1=CN2C(=N)/C(=C/c3ccc(C)o3)C(=O)N=C2S1 returned NR1D1 modulator inactive, hcDAF12 agonist 14.9, DAX1 inh-1 inactive, hgDAF12 agonist 20.1, ssDAF-12 act inactive, DAX1 inh-2 4.0, LXR ag inactive, hcDAF12 ag inactive, hgDAF12 ag 11.6 and LXRb DAF12 ctr inactive.
For C#CCNC(=O)C[C@H]1C(=O)N(Cc2ccc(OC)cc2)C2=CCCC[C@@]21C(=O)OCC the results were NR1D1 modulator inactive, hcDAF12 agonist inactive, hgDAF12 agonist inactive, ssDAF-12 act inactive and DAX1 inh-2 inactive.
`Cc1ccccc1-c1nnc(-c2cccc3ccccc23)o1` gave NR1D1 modulator inactive, hcDAF12 agonist inactive, DAX1 inh-1 inactive, hgDAF12 agonist inactive, ssDAF-12 act inactive and DAX1 inh-2 inactive.
`O=[N+]([O-])c1cccnc1N/N=C/c1ccccc1O` gave NR1D1 modulator inactive, hcDAF12 agonist 9.2, DAX1 inh-1 inactive, hgDAF12 agonist 15, ssDAF-12 act inactive, DAX1 inh-2 3.8, LXR ag inactive, hcDAF12 ag inactive, hgDAF12 ag inactive and LXRb DAF12 ctr inactive.
`COC(=O)[C@]12C[C@H](CC(=O)NCc3cccs3)C(=O)N(Cc3ccc(Cl)cc3Cl)C1=C[C@H](C(C)(C)C)O[C@@H]2C` gave NR1D1 modulator inactive, hcDAF12 agonist inactive, hgDAF12 agonist inactive, ssDAF-12 act inactive and DAX1 inh-2 inactive.
For Cn1c(NC(=O)c2ccc(F)cc2)nc2ccccc21 the results were NR1D1 modulator inactive, hcDAF12 agonist 13.9, DAX1 inh-1 inactive, hgDAF12 agonist 19.0, ssDAF-12 act 1.9, DAX1 inh-2 inactive, LXR ag inactive, hcDAF12 ag 14.5, hgDAF12 ag 21.2 and LXRb DAF12 ctr inactive.
COc1ccc(C2=Nc3ccccc3N(C(=O)c3ccc4ncccc4c3)C2C(=O)NC2CCCC2)cc1 (stereo not given) was read as NR1D1 modulator inactive, hcDAF12 agonist 9.7, hgDAF12 agonist 18.1, ssDAF-12 act 2.3, DAX1 inh-2 inactive, LXR ag inactive, hcDAF12 ag 10.2, hgDAF12 ag 11.8 and LXRb DAF12 ctr inactive.
`CSc1ccccc1OCc1cc(C(=O)N[C@H]2CCCCNC2=O)no1` gave NR1D1 modulator inactive, hcDAF12 agonist 7.2, DAX1 inh-1 inactive, hgDAF12 agonist 19.0, ssDAF-12 act inactive, DAX1 inh-2 4.4, LXR ag inactive, hcDAF12 ag inactive, hgDAF12 ag inactive and LXRb DAF12 ctr inactive.
For COc1ccc(CNc2ccc3c(c2)ncn3C)cc1OC the results were NR1D1 modulator inactive, hcDAF12 agonist inactive, DAX1 inh-1 inactive, hgDAF12 agonist inactive, ssDAF-12 act inactive and DAX1 inh-2 inactive.
Screening COc1ccc(NC(=O)CSc2nnc(-c3cccs3)o2)cc1Cl returned NR1D1 modulator inactive, hcDAF12 agonist inactive, hgDAF12 agonist inactive, ssDAF-12 act inactive and DAX1 inh-2 inactive.
`CNC(=O)c1ccsc1NC(=O)c1ccc2c(c1)CCCC2` gave NR1D1 modulator inactive, hcDAF12 agonist 6.9, DAX1 inh-1 inactive, hgDAF12 agonist 17.1, ssDAF-12 act inactive, DAX1 inh-2 inactive, LXR ag inactive, hcDAF12 ag 7.0, hgDAF12 ag inactive and LXRb DAF12 ctr inactive.
Screening N#CCCCc1cn(-c2cccc(-c3noc4c3C(=O)N(CC(=O)N3CCOCC3)CC4)c2)nn1 returned NR1D1 modulator inactive, hcDAF12 agonist inactive, hgDAF12 agonist inactive, ssDAF-12 act inactive and DAX1 inh-2 inactive.
CCCS(=O)(=O)NCc1cn2c(C)csc2n1 was read as NR1D1 modulator inactive, hcDAF12 agonist 10, DAX1 inh-1 inactive, hgDAF12 agonist 15, ssDAF-12 act 1.1, DAX1 inh-2 3.8, LXR ag inactive, hcDAF12 ag inactive, hgDAF12 ag inactive and LXRb DAF12 ctr inactive.
For COc1ccc2c(c1)CO[C@H]([C@H](O)CO)[C@H]2/C=C/c1ccccc1 the results were NR1D1 modulator inactive, hcDAF12 agonist inactive, hgDAF12 agonist inactive, ssDAF-12 act inactive and DAX1 inh-2 inactive.
For Oc1c(-c2cc(-c3ccco3)[nH]n2)ccc2ccccc12 the results were hcDAF12 agonist 13, DAX1 inh-1 inactive, hgDAF12 agonist 20, ssDAF-12 act 2.6, DAX1 inh-2 3.6, LXR ag inactive, hcDAF12 ag 15, hgDAF12 ag 25 and LXRb DAF12 ctr inactive.
